Laboratory results from the supplement of paper PMC9177965.

What was measured:
[1] = tested on: HT29 RNF43 G659fs (RNF43 659mut, CRISPR-edited); test: cell viability activity relative to DMSO (negative = inhibition); higher = more viable cells (less growth inhibition); settings: 5 µM; 96 h
Procedure: (§1)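 Broad Repurposing Library primary screen at a single dose of 5 uM. HT29 sg-Ctrl and HT29 RNF43 G659fs CRISPR-edited isogenic cells were seeded at 2500 cells/well in 384-well plates in duplicate and treated for 96 h. Viability was read by CellTiter-Glo and reported as % activity relative to DMSO, with MG132 as the positive control (negative = growth inhibition).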

[2] = tested on: HT29 sg-Ctrl (RNF43 wildtype); test: as above; settings: 5 µM; 96 h
Procedure: as §1

Row | SMILES | cell viability activity [1] | cell viability activity [2]
1 | CN1CCCN=C1COC(=O)C(O)(c1ccccc1)C1CCCCC1 (stereo unspecified) | -55.3% | -50.3%
2 | O=C(/C=C/c1cccc(S(=O)(=O)Nc2ccccc2)c1)NO | -88.3% | -73.9%
3 | Clc1ccc(COC(Cn2ccnc2)c2ccc(Cl)cc2Cl)cc1 (stereo unspecified) | -23.9% | -14.6%
4 | C[C@@H](NC(=O)c1ncnc(N)c1Cl)c1ncc(C(=O)Nc2cc(C(F)(F)F)c(Cl)cn2)s1 | -24.4% | -29.1%
5 | COc1ccc(NC(=O)c2ccc(-c3ccc(-c4noc(C)n4)cc3C)cc2)cc1N1CCN(C)CC1 | -61% | -57.8%
6 | COc1ccc2c(O[C@@H]3C[C@H]4C(=O)N[C@]5(C(=O)NS(=O)(=O)C6CC6)C[C@H]5/C=C\CCCCN(C)C(=O)[C@@H]4C3)cc(-c3nc(C(C)C)cs3)nc2c1C | -30% | -23.2%
7 | CCOC(=O)[C@H](Cc1ccccc1)NC(=O)c1cc(Cl)c(OCCN2CCN(C)CC2)c(Cl)c1O | -34% | -41.2%
8 | COc1cccc(Nc2ncnn3ccc(CN4CC[C@@H](N)[C@H](O)C4)c23)c1 | -24% | -31.4%
9 | CN(c1ncccc1CNc1nc(Nc2ccc3c(c2)CC(=O)N3)ncc1C(F)(F)F)S(C)(=O)=O | -83.7% | -83.1%
10 | CC(C)c1ccc(NC(=O)Cn2cnc3c2c(=O)n(C)c(=O)n3C)cc1 | -55.3% | -23.8%
11 | COc1cc2c(Oc3ccc(NC(=O)C4(C(=O)Nc5ccc(F)cc5)CC4)cc3F)ccnc2cc1OCCCN1CCOCC1 | -92.2% | -37.8%
12 | Cc1c(C2CCN(CCc3ccccc3)CC2)noc1-c1ccc(Cl)cc1 | -38% | -39.7%
13 | CCNC(=O)C#Cc1ccc2c(C(=Nc3ccc(CN(C)C)cc3)c3ccccc3)c(O)[nH]c2c1 | -98.3% | -96.8%
